TbPYK inhibitor = inhibitors of Trypanosoma brucei pyruvate kinase; TbPYK enzyme, Kinase-Glo Plus ATP luminescence, 45 min; Q57TT1; actives 0.12% (n = 410,000); Potency, µM (top dose mostly 76.8 µM), inactives show top-dose activity, negative = inhibition, most hits filed as inhibitors; AID 624173; also: potency is read from the fitted curve at half-maximal effect; % is scaled to controls: 0 for no effect and ±100 for the full control effect; nearly all actives have a fitted effect of over 50% in size
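Luminescent Kinase-Glo Plus end-point after 45 min room-temperature reaction of T. brucei pyruvate kinase started with 130 uM ADP (final). Buffer TEA 50 mM pH 7.2 with KCl, MgCl2, BSA, Tween-20; titration-based qHTS with fitted concentration-effect curves.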
Cycloheximide cs = affects cycloheximide protein synthesis inhibition readout, counter-screen | cell reporter, cycloheximide protein synthesis inhibition counterscreen | AID 2314 | actives 12% (n = 300,000) | max response, %; in the data active = max response mostly above about 13%, no sharp cut-off; inactive = mostly below about 14%; also: read at 38.3 µM for the half of the compounds with a filed dose; 0% is about no effect
LmPK inhibitor = inhibitors of Leishmania mexicana pyruvate kinase; purified LmPK, Kinase-Glo ATP luminescence, 1 h; Potency, µM (top dose mostly 57.5 µM), without a hit: at the highest dose activity change, negative = inhibition, actives largely listed as inhibitors; Q27686; actives 0.37% (n = 290,000); also: potency is read from the fitted curve at half-maximal effect; % is scaled to controls: 0 for no effect and ±100 for the full control effect
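ATP generated from ADP (0.1 mM) and PEP (0.5 mM) by 0.1 nM LmPK over 1 h at room temperature (pH 7.2 imidazole buffer) was detected by coupled luciferase luminescence. Values were normalized to uninhibited and no-enzyme wells.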
Giardia FBPA inh = inhibitors of Giardia lamblia fructose-1,6-bisphosphate aldolase. purified Giardia FBPA. Potency, µM (highest dose often 59.6 µM), without a hit: top-dose activity, negative = inhibition, usual class: inhibitors. A8B2U2. actives 0.71% (n = 290,000); also: potency is read from the fitted curve at half-maximal effect; % is scaled to controls: 0 for no effect and ±100 for the full control effect; nearly all actives have a fitted effect of over 55% in size
Target sequence (A8B2U2 whole entry, looked up): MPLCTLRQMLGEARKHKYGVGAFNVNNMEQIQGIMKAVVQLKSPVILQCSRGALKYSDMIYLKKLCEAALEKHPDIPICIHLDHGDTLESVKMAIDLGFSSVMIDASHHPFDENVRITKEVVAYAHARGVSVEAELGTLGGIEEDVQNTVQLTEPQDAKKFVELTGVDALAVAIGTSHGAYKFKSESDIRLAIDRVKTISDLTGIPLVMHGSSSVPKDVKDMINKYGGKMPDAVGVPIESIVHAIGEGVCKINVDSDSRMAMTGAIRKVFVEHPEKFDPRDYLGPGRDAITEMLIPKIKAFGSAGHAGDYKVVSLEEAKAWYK
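Giardia FBPA (40 nM reagent) was preincubated 10 min at RT with compound (up to 57.5 uM final), then substrate plus GAPDH/TPI/NAD/arsenate coupling system with diaphorase/resazurin was added; resorufin fluorescence (525/598 nm) was read after 20 min.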
Sm TGR inh = blocks Schistosoma mansoni thioredoxin glutathione reductase. Q962Y6. purified TGR, DTNB reduction, TNB absorbance 405 nm. Potency, µM (titrated, usually from 114 µM), for the others: at the highest dose activity change, negative = inhibition, hits mostly inhibitors. actives 3% (n = 360,000). AID 485364; also: potency is read from the fitted curve at half-maximal effect; % is scaled to controls: 0 for no effect and ±100 for the full control effect; nearly all actives have a fitted effect of over 60% in size
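TGR 20 nM + NADPH 100 uM (dispensed conc.), cpd preinc 15 min RT; start with NADPH (500 uM addition) then DTNB (15 mM addition). Kinetic TNB absorbance, 405 nm filter. Four-parameter Hill fit across titration.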
Shiga toxin inh = blocks Shiga toxin action in Vero cells | Vero cells, Shiga toxin protein synthesis inhibition reporter | AID 2315 | actives 9.2% (n = 290,000) | inhibition, % at 38.7 µM; in the data active = inhibition mostly above about 28%, no sharp cut-off; inactive = mostly below about 43%; also: 0% is about no effect
* marks the source's active call; other numbers are inactive results; ? = inconclusive; nt = not tested or not shown; + = active, no number; [ ] = remark or other dose. The sample as a whole holds a higher share of hits than the screen did. Unless noted, calls follow the shape of the dose curve; as a rule, active = well fitted curve in the direction sought with a large enough effect; inconclusive = small, poorly fitted or top-dose-only effect, or another doubt; inactive = no such curve, though single readings can be large; an effect the other way counts as inactive or inconclusive.

SMILES	TbPYK inhibitor	Cycloheximide cs	LmPK inhibitor	Giardia FBPA inh	Sm TGR inh	Shiga toxin inh
Oc1ccc(Nc2nc(-c3ccccc3)nc3ccccc23)cc1	0.6%	-1.7	-0.8%	-0.3%	-3.2%	-5.6
CCCCN(C)C(=O)c1cc2cc3ccc(OC)cc3nc2o1	-14.2%	28.9*	-3.8%	4.0%	-19.5%	79.3*
C=CCOc1ccc(CNc2nccs2)cc1OCC	-4.4%	10.1	4.5%	-0.2%	-12.4%	18.0
C=CCc1cccc2cc(C(=O)NCCOC)c(=O)oc12	-0.7%	-0.3	0.6%	-0.3%	nt	50.8
CCc1ccccc1S(=O)(=O)c1c(C)cc(C)nc1Cl	4.2%	-2.1	1.9%	-10.9%	0.4%	-6.1
Cc1csc(Nc2cccc3ccccc23)n1	-4.7%	20.9*	-7.2%	-26.2%	6.7%	97.1
O=Cc1cccc(OCc2cccc3ccccc23)c1	-3.7%	34.2*	-5.8%	-1.5%	-0.6%	63.2*
O=C(N/N=C/c1ccc(C(F)(F)F)cc1)c1ccc(O)cc1	0.8%	31.7*	-11.3%	-0.1%	2.6%	44.4*
Nn1c(-c2ccccn2)nnc1-c1ccccn1	-8.5%	32.1*	-15.5%	0.4%	5.1%	57.5*
CCOc1ccc(CN(C(=O)/C=C/c2ccco2)C2CCS(=O)(=O)C2)cc1 (stereo not given)	-11.1%	-2.1	7.8%	11.8%	4.47µM*	-7.0
O=S(=O)(NC1CCCCCCC1)c1ccccc1	-6.2%	-0.2	-6.3%	-6.8%	0.6%	-6.4
O=C(NNC(=S)Nc1cccc(Cl)c1)c1ccccc1	-22.6%	26.6*	-7.5%	nt	-0.2%	41.6*
O=C(NC(c1ccccc1)C(Cl)Cl)c1ccccc1 (stereo not given)	3.4%	-1.3	4.0%	0.1%	-5.8%	2.9
Cc1ccc2oc(-c3ccc(NC(=O)c4ccc5c(c4)OCO5)cc3)nc2c1	1.0%	36.6*	-1.7%	4.7%	0.8%	58.4*
CN(CCc1ccccc1)C(=O)c1ccc(NC(=O)Cc2ccc(NC(=O)C3CCN(C(=O)C4CCC4)CC3)cc2)cc1	-15.7%	nt	nt	nt	nt	nt
CC(C)n1ncc(N2CCOCC2)c(Cl)c1=O	7.0%	13.8*	4.0%	5.2%	?	7.5
Nc1ccc(SCC(=O)Nc2cccc([N+](=O)[O-])c2)cc1	-6.1%	37.1*	-2.6%	0.1%	-1.9%	51.4
Cc1cc(SCc2cccc(Cl)c2)nc(=O)[nH]1	0.0%	7.8	1.1%	11.4%	-8.5%	5.8
N#C/C(=C(/O)COC(=O)Cc1c[nH]c2ccccc12)c1nc2ccccc2[nH]1	-1.0%	14.1*	4.8%	-26.0%	0.0%	65.5*
Cc1ccc(S(=O)(=O)N(C)C)cc1NC(=S)Nc1ccc2cn[nH]c2c1	-2.8%	0.7	4.6%	-11.9%	17.8µM*	-13.8
C/C(Cc1ccccc1)=N\NC(=O)CNC(=O)c1ccccc1	3.5%	-0.8	-0.2%	5.2%	1.5%	-7.3
O=C1CC(c2ccc3c(c2)OCO3)Sc2nc3ccccc3n21 (stereo not given)	-2.3%	51.4*	?	11.3%	-9.5%	106.1*
Cc1cc(C)n(-c2ccc(C(=O)Nc3ccccn3)cc2)n1	1.1%	38.1*	-26.5%	-1.1%	-32.9%	65.0*
O=C(NC1CCCCC1)c1nn2c(C(F)(F)F)cc(-c3ccco3)nc2c1Br	-1.6%	-1.5	-3.2%	-3.0%	25.1µM*	1.0
Cc1ccccc1-c1ccnc2c(-c3ccc(F)cc3)c(C)nn12	-14.8%	nt	nt	nt	2.1%	nt
SMILES	TbPYK inhibitor	Cycloheximide cs	LmPK inhibitor	Giardia FBPA inh	Sm TGR inh	Shiga toxin inh
COc1ccc(OCc2cccc(C(=O)Nc3cc(C)on3)c2)cc1	-15.8%	91.4*	-6.1%	-0.9%	-2.6%	+
Oc1ccc(Nc2nc(-c3ccc(O)cc3)cs2)cc1	-15.4%	54.2*	0.8%	17.5%	-0.7%	80.3*
Cc1ccc(S(=O)(=O)CCC(=O)c2ccc(O)cc2O)cc1	0.5%	-2.5	0.2%	6.4%	0.447µM*	-2.6
CCCSCCCNC(=O)Cn1c(-c2cccs2)cc2ccccc21	-5.8%	nt	nt	nt	-1.8%	nt
COc1ccc(C(=O)C(CN2CCOCC2)c2ccccc2)cc1 (stereo not given)	-0.4%	1.9	0.8%	-9.2%	-25.1%	-6.9
Cc1ccccc1N1C(=O)NC(=O)/C(=C/c2ccc(N3CCOCC3)o2)C1=O	-4.0%	-0.6	2.4%	-0.4%	22.4µM*	-8.2
Cc1ccc(C)n1-c1ccc(C(=O)Nc2ccccc2F)cc1	-4.6%	56.6*	-5.9%	0.8%	50.1µM*	101.6*
CCc1cc(=O)n2[nH]c(-c3ccccc3)c(-c3ccccc3)c2n1	3.5%	1.9	3.4%	-0.8%	-8.0%	-2.6
O=C(C1CC1)N1CCc2cc(Br)cc(S(=O)(=O)N3CCN(c4cccc(C(F)(F)F)c4)CC3)c21	-4.5%	nt	nt	nt	-0.1%	nt
O=C(c1ccccc1)c1cc(F)c(N2CCOCC2)cc1Cl	3.4%	15.3	-3.4%	-1.5%	-18.0%	23.4
O=C(CSc1ccc(-c2cccc([N+](=O)[O-])c2)nn1)NC1CCCC1	2.1%	8.1	3.5%	3.0%	5.6%	8.3
COC(=O)c1c(-c2cccs2)csc1NC(=O)c1ccc(C(C)C)cc1	-17.3%	nt	nt	nt	0.0%	nt
COc1ccc(O[C@H]2C=C[C@@H](c3ccccc3)O[C@H]2COC(=O)CC/C(C)=N\O[C@@H](C)c2cn([C@H]3COC[C@H]3O)nn2)cc1	nt	nt	nt	-1.5%[12.9 µM]	nt	nt
CCN1/C(=C\C=C(C(C)=O)C(C)=O)Sc2ccccc21	-6.1%	18.9*	0.5%	-13.6%	-2.6%	16.4
COCCNC(=S)Nc1ccc2nc(N3CCOCC3)cc(C)c2c1	-7.2%	-3.9	4.9%	-4.5%	44.7µM*	-10.4
CN(C)c1cccc2c1c(NS(=O)(=O)c1cn(C)cn1)nn2C	?	-1.8	-4.3%	nt	50.1µM*	-12.1
O=C(CC1N=C2c3ccccc3N=C(SCc3ccccc3F)N2C1=O)NCc1cccs1 (stereo not given)	4.2%	nt	nt	nt	9.0%	nt
COc1cc2ccccc2cc1C(=O)N1CCN(c2nc3c(F)cc(F)cc3s2)CC1	-1.1%	nt	nt	nt	-1.2%	nt
CC1=C(C)C(=O)C(CCCCC#CCCCC#CCO)=C(C)C1=O	-4.3%	-1.8	4.3%	17.7µM*	8.91µM*	-12.4
Cc1ccc(C)c(OCCn2c(CCNC(=O)C3CCCCC3)nc3ccccc32)c1	nt	0.9	nt	nt	-0.1%	11.1
O=C(COc1ccc(Cl)cc1)Nc1ccc(Cl)cn1	2.1%	26.0*	0.9%	-0.7%	0.0%	34.2
CC(=O)Nc1ccc(NC(=S)NC(=O)/C=C/c2ccco2)cc1	-19.5%	-3.7	16.2%	-16.2%	17.8µM*	nt
COc1ccc(C2=NN(CC(=O)NCCc3ccc(OC)c(OC)c3)C(=O)CC2)cc1	-4.8%	nt	nt	nt	5.9%	nt
Cc1ccc(OCCn2c(=O)oc3ccc(C)cc32)cc1	-0.5%	19.7*	2.0%	-0.3%	?	24.4
